ALR H2O2 inh: inhibitors of human ALR sulfhydryl oxidase, primary screen, biochemical, H2O2 detection, HRP-luminol luminescence, single point. FAD-linked sulfhydryl oxidase ALR (Homo sapiens), P55789. purified ALR, DTT oxidation. inhibition, % (no concentration beside the values). 290,000 tested, 3.8% active. AID 485317, 2010;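 active means mean replicate inhibition above about 79%, with every replicate also reaching it, limit read from the data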
Target sequence (P55789 whole entry, looked up): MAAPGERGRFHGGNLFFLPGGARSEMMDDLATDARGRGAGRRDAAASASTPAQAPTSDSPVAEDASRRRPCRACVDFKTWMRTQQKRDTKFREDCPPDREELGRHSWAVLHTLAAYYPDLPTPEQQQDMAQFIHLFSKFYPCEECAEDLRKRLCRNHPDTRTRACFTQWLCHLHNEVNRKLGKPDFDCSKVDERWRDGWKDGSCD
Yeast superoxide: reduction of superoxide in aged yeast, primary screen, HTS. superoxide response (% of plate mean), % at 10 µM. 330,000 tested, 0.18% active. S. cerevisiae aged cells, superoxide DHE fluorescence; active compounds read low. AID 2690, 2010;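 active means superoxide response under a set limit, about three screen SD below normal, cut at about 65% in these data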;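 further: yeast aged for seven days with compound at 30 °C before DHE staining; 100% = average MFI of all compound-treated wells on the plate with controls excluded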
A3A deaminase: APOBEC3A ssDNA deaminase inhibitors, primary screen, selectivity assay for APOBEC3G inhibitor project, biochemical, FAM/TAMRA oligo cleavage fluorescence; DNA dC->dU-editing enzyme APOBEC-3A (Homo sapiens), P31941; recombinant A3A, FAM/TAMRA ssDNA deamination fluorescence; inhibition, % at 20 µM; 330,000 tested, 0.41% active; AID 493011, 2011;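 active means at least 40% inhibition at 20 µM here, with at most 30% in a related deaminase screen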;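 further: plate controls were A3A with DMSO for no effect and wells lacking A3A enzyme for full effect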
Target sequence (P31941 whole entry, looked up): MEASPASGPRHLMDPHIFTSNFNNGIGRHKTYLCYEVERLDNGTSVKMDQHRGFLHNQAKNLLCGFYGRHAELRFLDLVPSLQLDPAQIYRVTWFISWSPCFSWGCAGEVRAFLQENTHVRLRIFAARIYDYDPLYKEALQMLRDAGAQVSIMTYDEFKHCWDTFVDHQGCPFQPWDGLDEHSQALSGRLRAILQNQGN
CendR NRP1 mod: modulators of CendR peptide binding to NRP-1, primary screen, biochemical, fluorescence polarization, uHTS. 360,000 tested, 0.85% active. FAM-RPARPAR peptide binding to NRP-1. AID 602438, 2012. inhibition, % at 25 µM;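 active means inhibition or corrected inhibition above about 18%, plus a signal ratio from 0.5 to 1.5, limit read from the data, passing the limit was not always enough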
PfM18AAP inh: PfM18AAP inhibitors, malaria aminopeptidase, primary screen, biochemical, QFRET, recombinant enzyme; M18 aspartyl aminopeptidase (Plasmodium falciparum 3D7); H-Glu-NHMec fluorogenic cleavage; inhibition, % at 7.35 µM; 290,000 tested, 1.2% active; AID 1822, 2009;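 active means inhibition above the campaign mean inhibition over all tested compounds plus 3 SD, cut at about 28% in these data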;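 further: 0% = plate median of test compound wells and 100% = 2 mM ZnCl2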
APOBEC3G inh: APOBEC3G DNA deaminase inhibitors, primary screen, biochemical, fluorescence, single-stranded DNA substrate, uHTS; DNA dC->dU-editing enzyme APOBEC-3G (Homo sapiens), Q9HC16; recombinant A3G, ssDNA deamination FAM/TAMRA fluorescence; inhibition, % at 20 µM; 330,000 tested, 0.28% active; AID 493012, 2011;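 active means inhibition of at least 40% at 20 µM, with no more than 30% in the related APOBEC3A deaminase screen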;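 further: plate controls were DMSO wells with A3G for no effect and wells lacking A3G enzyme for full effect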
* = called active by the depositor; i = inactive; . = no result shown. The list is not random: actives were taken first. Their share in the collection is about 5.2%.

SMILES | ALR H2O2 inh | Yeast superoxide | A3A deaminase | CendR NRP1 mod | PfM18AAP inh | APOBEC3G inh
OC(CNCCc1ccc(Cl)cc1)COCc1ccco1 (stereo not given) | -8 | i | 0 | -3 | 6 | 0
Cn1c(=O)c2c(nc(SCC(=O)c3ccccc3F)n2C)n(C)c1=O | -2 | 78 | -1 | . | -4 | -6
CN(C)c1ccc(C(=O)NC2(N3CCC3=O)CCCC2)cc1 | 100* | 100 | -1 | 16 | -8 | -4
COC(=O)C1=C(C)N(CCCC(=O)O)C(=O)NC1c1ccc(Br)cc1 (stereo not given) | -5 | 93 | -1 | -9 | -2 | -7
CC(C)NC(=O)c1cc2nc(-c3ccco3)cc(C(F)(F)F)n2n1 | 4 | 105 | 6 | 2 | -1 | 6
CCCC1(C(=O)O)NC(c2ccccc2O)C2C(=O)N(Cc3ccccc3)C(=O)C21 (stereo not given) | -20 | 88 | 0 | 4 | -1 | -3
CCN(C(=S)NC(=O)CCc1ccccc1)c1ccccc1 | 77* | 97 | -2 | -6 | -7 | -9
Cc1cc(C)nc(NC(=O)CSc2nc3ccccc3s2)n1 | -12 | 96 | 7 | 4 | -6 | -2
Cc1ccccc1NC(=O)COC(=O)c1cc(S(=O)(=O)N2CCOCC2)ccc1C | 0 | 102 | -2 | 0 | . | -5
O=C(CSc1ccc(-c2ccco2)nn1)c1ccccc1 | 98* | 96 | 19 | 2 | -19 | -4
CC(C)COP(=O)(OCC(C)C)C(O)c1ccc(N(C)C)cc1 (stereo not given) | 92* | 96 | 0 | -3 | 10 | 10
Cc1ccccc1OCC(=O)Nc1ccccc1-c1ccccc1NC(=O)COc1ccccc1C | . | 98 | 0 | 0 | 1 | -6
CC1CN(C(=O)c2ccc(CNS(=O)(=O)c3cccc(Cl)c3)cc2)CC(C)O1 (stereo not given) | . | . | 1 | 28* | -3 | -4
COc1cccc(N2CCN(C(=O)c3cc(C)oc3C)CC2)c1 | 90* | 119 | -5 | 16 | . | -8
CCS(=O)(=O)c1nc(S(=O)(=O)c2ccc(Cl)cc2)c(N2CCOCC2)s1 | -2 | 109 | -4 | 35* | -8 | -6
O=C(NNC(=S)NC(=O)c1ccccc1)c1ccc([N+](=O)[O-])cc1 | 99* | 111 | 1 | -12 | -8 | 7
CC(=NCCc1c(C)[nH]c2ccc(C)cc12)C1=C(O)CC(c2ccccc2)CC1=O (stereo not given) | 17 | 87 | 0 | -3 | 2 | -7
O=C(CCN1CCc2ccccc2C1)c1ccc2c(c1)OCCO2 | 98* | 93 | -2 | 6 | -9 | -3
COc1ccc(NC(=S)Nc2ncccc2C)cc1OC | 83* | 90 | -2 | 8 | 19 | -4
N#CC(C#N)=C1C=CC=CN1/C(=C\c1ccco1)C(=O)c1ccc(-c2ccccc2)cc1 | 22 | 106 | . | -11 | -6 | .
Cc1ccc(-c2nc3ccccn3c2Nc2ccccc2)o1 | 99* | 89 | -4 | 5 | -47 | -6
c1ccc(-c2ccc3sccc3n2)cc1 | -9 | . | -3 | 27* | . | -4
CCN(CC(=O)Nc1c(F)cccc1F)C(=O)CSc1ccccc1 | -6 | 86 | 3 | -1 | . | -1
O=C(c1ccc2ccccc2c1)N1CCN(c2ccccc2)CC1 | 23 | 101 | -4 | 1 | -1 | -8
O=C(NCCN1CCOCC1)c1ccc2c(c1)N(Cc1ccccc1)CCS2 | 100* | 100 | -4 | -5 | 2 | 5
O=C(/C=C/c1ccco1)NC(=S)Nc1ccccn1 | 99* | 98 | 3 | -10 | 18 | 2
CC(=O)Nc1ccc(S(=O)(=O)Nc2nc3ccccc3nc2Nc2ccc(N)cc2)cc1 | 100* | 75 | 3 | 133 | -6 | -2
COc1ccc(C(C)(O)c2nc(/C=C/c3ccccc3)cs2)cc1 (stereo not given) | . | . | . | 16 | . | .
